Results: the supplement of paper PMC6992640
± gives the standard deviation of the averaged measurements.

Assays:
Experiment in all cases: cell viability (% of vehicle); higher = less cytotoxic
HCI01 [1] = cells of a triple-negative basal-like breast cancer xenograft; details: 1 µM; 72 h
UCD52 [2] = cells of a triple-negative basal-like breast cancer xenograft; details: 1 µM; 72 h
WHIM2 [3] = cells of a triple-negative basal-like breast cancer xenograft; details: 1 µM; 72 h
WHIM30 [4] = cells of a triple-negative basal-like breast cancer xenograft; details: 1 µM; 72 h
HCI01 [5] = details: 10 µM; 72 h
HCI03 = cells of an ER-positive luminal breast cancer xenograft; details: 10 µM; 72 h
HCI09 = cells of a triple-negative luminal androgen receptor type breast cancer xenograft; details: 10 µM; 72 h
HCI11 = cells of an ER-positive luminal breast cancer xenograft; details: 10 µM; 72 h
HCI13 = cells of an ER-positive luminal breast cancer xenograft; details: 10 µM; 72 h
HCI16 = cells of a triple-negative basal-like breast cancer xenograft; details: 10 µM; 72 h
UCD52 [6] = details: 10 µM; 72 h
WHIM2 [7] = details: 10 µM; 72 h
WHIM30 [8] = details: 10 µM; 72 h

| Structure (SMILES) | cell viability (HCI01 [1]) | cell viability (UCD52 [2]) | cell viability (WHIM2 [3]) | cell viability (WHIM30 [4]) | cell viability (HCI01 [5]) | cell viability (HCI03) | cell viability (HCI09) | cell viability (HCI11) | cell viability (HCI13) | cell viability (HCI16) | cell viability (UCD52 [6]) | cell viability (WHIM2 [7]) | cell viability (WHIM30 [8]) |
| --- | --- | --- | --- | --- | --- | --- | --- | --- | --- | --- | --- | --- | --- |
| Cc1cn(-c2cc(NC(=O)c3ccc(C)c(Nc4nccc(-c5cccnc5)n4)c3)cc(C(F)(F)F)c2)cn1 [Nilotinib(AMN-107)] | 78.2 | 77.5 | 88 | 75.3 | 105 ± 61 | 79.8 | 90.1 ± 21 | 76.6 | 91.3 ± 13 | 92.1 | 47.83 ± 0.22 | 69.1 ± 7.7 | 75 ± 2.3 |
| N.N.O=C([O-])C1(C(=O)[O-])CCC1.[Pt+2] [Carboplatin] | 87.9 | 80.1 | 99.9 | 77 | 82.1 ± 6.4 | 82.7 | 91.7 ± 4 | 86.4 | 86.87 ± 0.21 | 51 | 39.6 ± 6.8 | 84.8 ± 13 | 89 ± 5.5 |
| O=C(O)c1cc(O)c(O)c(O)c1 [Gallic acid] | 96.4 | 97.1 | 82.1 | 102 | 77.5 ± 0.96 | 107 | 90.8 ± 9.4 | 54.3 | 105 ± 7.6 | 126 | 91.2 ± 8.8 | 58 ± 13 | 84.5 ± 8.9 |
| CC(C)(C)c1ccc(C(=O)CCCN2CCC(OC(c3ccccc3)c3ccccc3)CC2)cc1 [Ebastine] | 94.4 | 87.5 | 107 | 83.4 | 83.8 ± 57 | 70.2 | 53.2 ± 39 | 81.2 | 31.9 ± 3.6 | 77.5 | 52.1 ± 4.6 | 52.3 ± 7.3 | 78.2 ± 9.7 |
| CO[C@H]1C[C@@H]2CC[C@@H](C)[C@@](O)(O2)C(=O)C(=O)N2CCCC[C@H]2C(=O)O[C@H]([C@H](C)C[C@@H]2CC[C@@H](O)[C@H](OC)C2)CC(=O)[C@H](C)/C=C(\C)[C@@H](O)[C@@H](OC)C(=O)[C@H](C)C[C@H](C)/C=C/C=C/C=C/1C [Rapamycin (Sirolimus)] | 78.1 | 52.6 | 68.3 | 75.4 | 40.4 ± 7.5 | 69.6 | 30.6 ± 8.6 | 51.6 | 39.5 ± 5.2 | 57.1 | 25.5 ± 2.9 | 42 ± 2.1 | 68.9 ± 29 |
| CC(C)C[C@H](NC(=O)[C@H](Cc1ccccc1)NC(=O)c1cnccn1)B(O)O [Bortezomib] | 32.8 | 21.6 | 24.9 | 24 |  |  |  |  |  |  |  |  |  |
| CC(Oc1cc(-c2cnn(C3CCNCC3)c2)cnc1N)c1c(Cl)ccc(F)c1Cl [(R)-Crizotinib] | 154 | 67.6 | 106 | 95.7 | 60 ± 23 | 135 | 24.8 ± 3.8 | 89.6 | 141.8 ± 0.89 | 41.9 | 23.1 ± 3.7 | 39.3 ± 3.3 | 125 ± 27 |
| Cc1nc(NC(=O)N2CCCC2C(N)=O)sc1-c1ccnc(C(C)(C)C(F)(F)F)c1 (stereo unspecified) | 74 | 64.7 | 54.9 | 83.3 | 85.7 ± 9.2 | 45.8 | 28.8 ± 5.1 | 75.9 | 44.2 ± 6.9 | 93.6 | 38.5 ± 2.5 | 65.6 ± 19 | 65.9 ± 2 |
| COc1cc(C(=O)NS(=O)(=O)c2ccccc2C)ccc1Cc1cn(C)c2ccc(NC(=O)OC3CCCC3)cc12 [Zafirlukast] | 93.6 | 95.3 | 111 | 97.2 | 24.1 ± 0.82 | 87.8 | 22.3 ± 1.4 | 86.4 | 111 ± 2.8 | 106 | 78.7 ± 6.7 | 42.6 ± 1.2 | 116 ± 8.7 |
| COc1cc2nccc(Oc3ccc(NC(=O)C4(C(=O)Nc5ccc(F)cc5)CC4)cc3)c2cc1OC.O=C(O)CC(O)C(=O)O [Cabozantinib malate (XL184)] | 92.9 | 93.9 | 90.8 | 84.4 | 88.7 ± 13 | 45.4 | 58.2 ± 4.8 | 44 | 85.1 ± 15 | 63.4 | 34.5 ± 3.2 | 105 ± 6.6 | 56 ± 1.8 |
| CCN1CCN(Cc2ccc(Nc3ncc(F)c(-c4cc(F)c5nc(C)n(C(C)C)c5c4)n3)nc2)CC1.CS(=O)(=O)O | 83.9 | 46.7 | 130 | 52.6 | 87.8 ± 54 | 136 | 83 ± 14 | 135 | 71.6 ± 8.8 | 116 | 26.16 ± 0.13 | 30.4 ± 14 | 80.6 ± 5.5 |
| O=C(c1ccc(F)c(F)c1Nc1ccc(I)cc1F)N1CC(O)(C2CCCCN2)C1 (stereo unspecified) [Cobimetinib] | 74.9 | 52.9 | 58.8 | 59.8 | 76.8 ± 21 | 80.6 | 64.7 ± 24 | 82.8 | 74.8 ± 0.28 | 63.2 | 42.65 ± 0.23 | 48.9 ± 3.3 | 78.2 ± 2.8 |
| Clc1ccc(COC(Cn2ccnc2)c2ccc(Cl)cc2Cl)cc1.O=[N+]([O-])O (stereo unspecified) [Econazole nitrate] | 101 | 92 | 115 | 92.7 | 33.7 ± 2 | 88.1 | 27.3 ± 11 | 116 | 36.3 ± 1.7 | 105 | 54 ± 2.1 | 45.3 ± 14 | 90.6 ± 24 |
| CN1CCN(CCCN2c3ccccc3Sc3ccc(C(F)(F)F)cc32)CC1.Cl.Cl [Trifluoperazine 2HCl] | 95.7 | 82.1 | 102 | 84.9 | 42.8 ± 8.5 | 57.4 | 30.2 ± 8 | 82.1 | 42.2 ± 2 | 54.1 | 33.8 ± 2.4 | 43.3 ± 3.1 | 97.8 ± 6.6 |
| Cc1ccc(-n2[nH]c(C)c(NN=C3C=CC=C(c4cccc(C(=O)O)c4)C3=O)c2=O)cc1C [Eltrombopag] | 85.8 | 94.6 | 101 | 96.2 | 28.3 ± 15 | 94.9 | 20.5 ± 4.7 | 60.9 | 54.9 ± 3 | 125 | 57 ± 2.9 | 37.8 ± 14 |  |
| CCC(=C(c1ccccc1)c1ccc(OCCN(C)C)cc1)c1ccccc1.O=C(O)CC(O)(CC(=O)O)C(=O)O [Tamoxifen Citrate] | 111 | 101 | 86.2 | 99.9 | 74 ± 57 | 78.8 | 28.1 ± 6 | 96.5 | 37.6 ± 3.9 | 59.7 | 34.5 ± 0.98 | 42.4 ± 7.6 | 104 ± 7.1 |
| C=CC(=O)Nc1cc(Nc2nccc(-c3cn(C)c4ccccc34)n2)c(OC)cc1N(C)CCN(C)C | 57.6 | 63 | 52.7 | 61.8 | 41.7 ± 1 | 39.9 | 50.4 ± 36 | 61.3 | 51.7 ± 3.8 | 60.7 | 30.1 ± 0.95 | 44.5 ± 7.7 | 41.7 ± 1.9 |
| C=C(c1ccc(C(=O)O)cc1)c1cc2c(cc1C)C(C)(C)CCC2(C)C [Bexarotene] | 106 | 107 | 91.9 | 142 | 60.2 ± 32 | 85.9 | 98.5 ± 3.8 | 100 | 54.3 ± 2.4 | 84.7 | 98 ± 14 | 44.8 ± 14 | 93.8 ± 4.4 |
| CCOc1nc2cccc(C(=O)OC(C)OC(=O)OC3CCCCC3)c2n1Cc1ccc(-c2ccccc2-c2nn[nH]n2)cc1 (stereo unspecified) [Candesartan Cilexetil] | 88.5 | 97.3 | 106 | 99.7 | 18.1 ± 12 | 94.5 | 18.3 ± 4.6 | 72.3 | 47.71 ± 0.052 | 75.3 | 74.3 ± 16 | 37.6 ± 6.6 | 128 ± 5.3 |
| CCOC(=O)c1c(CSc2ccccc2)n(C)c2cc(Br)c(O)c(CN(C)C)c12.Cl [Arbidol HCl] | 86.5 | 78.9 | 82.9 | 92.6 | 82.6 ± 33 | 87.3 | 58.6 ± 4.3 | 114 | 64.4 ± 11 | 92.3 | 35.7 ± 1.1 | 39.3 ± 9.1 | 85.2 ± 6.7 |
| CNC(=O)c1cc(Oc2ccc(NC(=O)Nc3ccc(Cl)c(C(F)(F)F)c3)cc2)ccn1.Cc1ccc(S(=O)(=O)O)cc1 [Sorafenib Tosylate] | 90.6 | 74.5 | 81.7 | 65.2 | 22 ± 0.23 | 65.5 | 14.6 ± 7 | 63.9 | 55.5 ± 31 | 45.9 | 82.6 ± 1 | 32.2 ± 0.44 | 41.9 ± 18 |
| Cc1cccc(CN2CCN(C(c3ccccc3)c3ccc(Cl)cc3)CC2)c1.Cl.Cl (stereo unspecified) [Meclizine 2HCl] | 136 | 93.4 | 98 | 99.5 | 85.9 ± 7.1 | 57.9 | 74 ± 12 | 67.4 | 52.7 ± 10 | 91.8 | 44 ± 6.2 | 71.6 ± 13 | 45.4 ± 6.8 |
| CCOC(=O)C1=C(COCCN)NC(C)=C(C(=O)OC)C1c1ccccc1Cl.O=S(=O)(O)c1ccccc1 (stereo unspecified) [Amlodipine Besylate] | 93.3 | 97.5 | 107 | 88.5 | 94.062 ± 0.027 | 115 | 63.8 ± 45 | 110 | 97.8 ± 2.3 | 102 | 50 ± 3.2 | 37 ± 1.7 | 81.2 ± 8.3 |
| O=C(O)CO.[NH2-].[NH2-].[Pt+2] [Nedaplatin] | 85.1 | 103 | 105 | 79.4 | 52.5 ± 16 | 89 | 87.8 ± 5.8 | 96.8 | 97 ± 12 | 51.1 | 33.06 ± 0.081 | 56.2 ± 5.7 | 66 ± 3.2 |
| Cc1ccc(NC(=O)c2ccc(CN3CCN(C)CC3)cc2)cc1Nc1nc(-c2cccnc2)cs1 [Masitinib (AB1010)] | 113 | 85.9 | 114 | 84.6 | 53.6 ± 6.1 | 68.7 | 20 ± 2.6 | 37.8 | 55.8 ± 12 | 93.6 | 49.9 ± 13 | 46.2 ± 8 | 146 ± 61 |
| CNCCCC12CCC(c3ccccc31)c1ccccc12.Cl [Maprotiline HCl] | 90.9 | 81.1 | 93.2 | 83.3 | 89.8 ± 4.9 | 75.5 | 56.8 ± 21 | 78.4 | 107.1 ± 0.46 | 80.2 | 35.4 ± 2.8 | 66.6 ± 10 | 44.8 ± 30 |
| CCCCc1oc2ccccc2c1C(=O)c1cc(I)c(OCCN(CC)CC)c(I)c1.Cl [Amiodarone HCl] | 96.6 | 101 | 94.7 | 98.4 | 69.5 ± 16 | 54.7 | 32.8 ± 9.1 | 75 | 36.2 ± 4 | 60 | 40.7 ± 7.3 | 37 ± 6 | 83.1 ± 5.7 |
